Results filed as inconclusive are left out. A call without a number means that no potency is given here. Activity calls are given as the source filed them. Unless noted, the call rests on the fitted dose curve; in most records, active means well fitted curve in the direction sought with a large enough effect in the repeat runs; inconclusive means weak or mixed curves; inactive means no such curve, though single readings can be large; an effect the other way counts as inactive or inconclusive.
Assays:
[1] = target: Aryl hydrocarbon receptor (Homo sapiens) (UniProt P35869); experiment: qHTS assay to identify small molecule that activate the aryl hydrocarbon receptor (AhR) signaling pathway (AID 743085); further: nearly all actives have a fitted effect of over 15% in size; further: potency means the concentration at half of the fitted maximal effect;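 on activation: HG2L7.5c1 human HepG2 liver cells with stably integrated DRE-driven firefly reporter; series mostly up to about 70 µM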
Sequence of Aryl hydrocarbon receptor (Homo sapiens) (P35869 whole entry, looked up): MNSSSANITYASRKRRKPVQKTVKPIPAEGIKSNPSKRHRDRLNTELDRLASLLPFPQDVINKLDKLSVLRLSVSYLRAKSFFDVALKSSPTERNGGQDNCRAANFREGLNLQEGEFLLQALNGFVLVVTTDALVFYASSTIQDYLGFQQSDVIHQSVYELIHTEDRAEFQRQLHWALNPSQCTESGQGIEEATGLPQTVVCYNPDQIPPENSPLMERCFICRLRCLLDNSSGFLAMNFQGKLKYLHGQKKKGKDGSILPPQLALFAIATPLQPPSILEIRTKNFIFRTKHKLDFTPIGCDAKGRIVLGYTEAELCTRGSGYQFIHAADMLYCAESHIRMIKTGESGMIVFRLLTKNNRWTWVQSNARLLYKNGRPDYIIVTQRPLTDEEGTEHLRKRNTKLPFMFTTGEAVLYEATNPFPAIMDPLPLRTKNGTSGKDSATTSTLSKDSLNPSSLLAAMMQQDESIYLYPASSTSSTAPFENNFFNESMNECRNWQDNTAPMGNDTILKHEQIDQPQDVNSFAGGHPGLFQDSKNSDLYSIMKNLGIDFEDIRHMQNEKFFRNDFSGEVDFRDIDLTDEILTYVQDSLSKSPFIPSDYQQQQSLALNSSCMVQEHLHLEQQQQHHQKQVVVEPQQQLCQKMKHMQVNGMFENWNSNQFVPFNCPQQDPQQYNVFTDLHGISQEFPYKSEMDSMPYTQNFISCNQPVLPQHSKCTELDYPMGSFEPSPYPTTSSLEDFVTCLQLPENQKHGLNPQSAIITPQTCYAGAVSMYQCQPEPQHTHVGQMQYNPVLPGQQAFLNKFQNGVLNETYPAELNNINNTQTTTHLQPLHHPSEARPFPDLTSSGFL
Summary of the method: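 Reporter assay in engineered HepG2 line HG2L7.5c1, whose plasmid carries twenty dioxin responsive elements upstream of firefly luciferase. Treatment lasted 24 h at 37C; ONE-Glo luminescence gauged induction.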

[2] = target: Peroxisome proliferator-activated receptor gamma (Homo sapiens) (UniProt P37231); experiment: qHTS assay to identify small molecule agonists of the peroxisome proliferator-activated receptor gamma (PPARg) signaling pathway (AID 743094; active means well fitted activation curve with a large enough effect in the signal ratio in the repeat runs, not every such curve was filed as active; the % refers to the signal ratio)
Sequence of Peroxisome proliferator-activated receptor gamma (Homo sapiens) (P37231 whole entry, looked up): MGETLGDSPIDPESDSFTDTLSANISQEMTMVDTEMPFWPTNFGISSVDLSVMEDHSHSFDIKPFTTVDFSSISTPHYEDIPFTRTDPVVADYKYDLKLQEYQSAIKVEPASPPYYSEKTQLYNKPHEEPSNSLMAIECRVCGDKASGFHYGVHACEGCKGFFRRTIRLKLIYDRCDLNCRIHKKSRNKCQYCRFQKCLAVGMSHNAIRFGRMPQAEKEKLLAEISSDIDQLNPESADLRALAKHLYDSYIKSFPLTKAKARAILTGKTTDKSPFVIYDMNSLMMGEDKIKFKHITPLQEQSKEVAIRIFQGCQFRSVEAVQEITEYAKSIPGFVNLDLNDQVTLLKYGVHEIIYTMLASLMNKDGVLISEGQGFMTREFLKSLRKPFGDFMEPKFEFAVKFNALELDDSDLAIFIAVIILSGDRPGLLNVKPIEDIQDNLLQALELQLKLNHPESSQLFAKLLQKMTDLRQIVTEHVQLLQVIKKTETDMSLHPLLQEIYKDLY
Summary of the method: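 Compounds dissolved in DMSO were added to PPARg UAS-bla HEK293H cells for 17 h at 37C, and reporter expression was quantified by fluorescence intensity after 1 h with LiveBLAzer B/G FRET substrate.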

[3] = qHTS assay to identify small molecule antagonists of the peroxisome proliferator-activated receptor gamma (PPARg) signaling pathway - cell viability counter screen (AID 743194); further: nearly all actives have a fitted effect of over 55% in size; further: potency means the concentration at half of the fitted maximal effect
Summary of the method: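 Cytotoxicity counter screen in PPARg-bla HEK293H cells, same wells as reporter assay. Compounds plus 50 nM rosiglitazone (final) for 17 h at 37 C, then viability read by CellTiter-Glo luminescence.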

[4] = qHTS assay for small molecule agonists of the antioxidant response element (ARE) signaling pathway (AID 743202; active means well fitted activation curve with a large enough effect in the signal ratio in the repeat runs, not every such curve was filed as active; the % refers to the signal ratio; further: potency means the concentration at half of the fitted maximal effect)
Summary of the method: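 Agonist mode reporter screen: HepG2 cells with ARE-controlled beta-lactamase are incubated with test compounds for 16 h at 37 C, and beta-lactamase activity is measured as fluorescence of cleaved B/G FRET substrate.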

[5] = qHTS assay for small molecule agonists of the antioxidant response element (ARE) signaling pathway - cell viability counter screen (AID 743203; calls by dose curve; further: nearly all actives have a fitted effect of over 55% in size; further: potency means the concentration at half of the fitted maximal effect)
Summary of the method: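 Following 16 hrs of compound treatment at 37C, HepG2 cells with an ARE-controlled beta-lactamase gene were lysed with CellTiter-Glo. Luminescence was read after 30 min at room temperature.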

[6] = qHTS assay for small molecule activators of the heat shock response signaling pathway - cell viability counter screen (AID 743209); further: nearly all actives have a fitted effect of over 50% in size; further: potency means the concentration at half of the fitted maximal effect
Summary of the method: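 Readout: CellTiter-Glo luminescence, 30 min at room temperature. System: HSE-bla HeLa cells, 1500/well, plated overnight. Treatment: compounds in DMSO, 5 h at 37 C.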

[7] = qHTS assay for small molecule activators of the heat shock response signaling pathway (AID 743210; active means well fitted activation curve with a large enough effect in the signal ratio in the repeat runs, with a control signal flat, not every such curve was filed as active; the % refers to the signal ratio;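 further: HeLa cells with beta-lactamase reporter driven by heat shock elements; series mostly up to about 63 µM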)
Summary of the method: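 Quantitative high-throughput format using an engineered HeLa line in which heat shock response elements drive beta-lactamase; after 5 h with compound, cells received a B/G FRET substrate and fluorescence was read.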

[8] = qHTS assay to identify small molecule agonists of the peroxisome proliferator-activated receptor delta (PPARd) signaling pathway - cell viability counter screen (AID 743211); further: nearly all actives have a fitted effect of over 55% in size; further: potency means the concentration at half of the fitted maximal effect
Summary of the method: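 Multiplexed format: after the 2 h room-temperature LiveBLAzer B/G FRET step, CellTiter-Glo was added to the same wells. Luminescence after 30 min gave cell viability; compound exposure was 17 h at 37C.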

[9] = qHTS assay to identify small molecule antagonists of the peroxisome proliferator-activated receptor delta (PPARd) signaling pathway - cell viability counter screen (AID 743213); further: nearly all actives have a fitted effect of over 50% in size; further: potency means the concentration at half of the fitted maximal effect
Summary of the method: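 HEK293H PPARd UAS-bla cells, 5 h pre-incubation, compound + L165041 300 nM final, 17 h 37 C; B/G FRET substrate 2 h RT; then CellTiter-Glo 30 min RT, luminescence.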

[10] = qHTS assay to identify small molecule antagonists of the farnesoid-X-receptor (FXR) signaling pathway - cell viability counter screen (AID 743221; active means well fitted cell-killing curve with a large enough effect in the repeat runs, not every such curve was filed as active; further: nearly all actives have a fitted effect of over 50% in size; further: potency means the concentration at half of the fitted maximal effect)
Summary of the method: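 CellTiter-Glo, 30 min RT, luminescence; same wells as the LiveBLAzer FRET read. Cells: FXR-UAS-bla HEK 293T. Treatment: compound with chenodeoxycholic acid 50 uM final, 16 h at 37 C.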

[11] = target: Vitamin D3 receptor (Homo sapiens) (UniProt P11473); experiment: qHTS assay to identify small molecule agonists of the vitamin D receptor (VDR) signaling pathway (AID 743222; calls by dose curve)
Sequence of Vitamin D3 receptor (Homo sapiens) (P11473 whole entry, looked up): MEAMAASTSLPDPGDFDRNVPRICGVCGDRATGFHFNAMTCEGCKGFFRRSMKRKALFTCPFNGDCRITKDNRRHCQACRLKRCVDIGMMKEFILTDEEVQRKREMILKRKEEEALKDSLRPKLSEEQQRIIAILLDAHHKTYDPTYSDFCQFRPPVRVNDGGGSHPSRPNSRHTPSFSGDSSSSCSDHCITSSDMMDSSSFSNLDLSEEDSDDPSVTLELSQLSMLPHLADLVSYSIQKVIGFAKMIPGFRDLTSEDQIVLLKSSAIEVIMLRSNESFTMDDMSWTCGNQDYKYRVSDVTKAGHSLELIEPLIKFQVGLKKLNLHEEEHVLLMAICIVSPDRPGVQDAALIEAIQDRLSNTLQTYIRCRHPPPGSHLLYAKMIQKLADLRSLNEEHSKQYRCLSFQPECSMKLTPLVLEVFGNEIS
Summary of the method: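 In VDR-bla cells, compound-induced beta-lactamase expression is quantified by FRET substrate fluorescence. Treatment lasts 16 h at 37C; substrate develops 2 h at room temperature.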

[12] = target: Vitamin D3 receptor (Homo sapiens) (UniProt P11473); experiment: qHTS assay to identify small molecule antagonists of the vitamin D receptor (VDR) signaling pathway (AID 743223; active means well fitted inhibition curve with a large enough effect in the signal ratio in the repeat runs, not every such curve was filed as active; the % refers to the signal ratio)
Summary of the method: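 After VDR-bla cells are plated and left 4 h at 37C, DMSO-dissolved compounds and 3 nM (final) calcitriol agonist are added. Incubation continues 16 h at 37C; FRET beta-lactamase substrate then develops 2 h at room temperature.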

[13] = target: Peroxisome proliferator-activated receptor gamma (Homo sapiens) (UniProt P37231); experiment: qHTS assay to identify small molecule antagonists of the peroxisome proliferator-activated receptor gamma (PPARg) signaling pathway (AID 743191; calls by dose curve; further: potency means the concentration at half of the fitted maximal effect; nearly all actives have a fitted effect of over 30% in size)
Summary of the method: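 GeneBLAzer PPARg UAS-bla HEK293H cells, 5 h post-plating, exposed to compounds 17 h at 37C. LiveBLAzer B/G FRET substrate added for 1 h at room temperature; beta-lactamase reporter read by fluorescence intensity.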

[14] = target: Peroxisome proliferator-activated receptor delta (Homo sapiens) (UniProt Q03181); experiment: qHTS assay to identify small molecule agonists of the peroxisome proliferator-activated receptor delta (PPARd) signaling pathway (AID 743212; calls by dose curve; further: potency means the concentration at half of the fitted maximal effect)
Sequence of Peroxisome proliferator-activated receptor delta (Homo sapiens) (Q03181 whole entry, looked up): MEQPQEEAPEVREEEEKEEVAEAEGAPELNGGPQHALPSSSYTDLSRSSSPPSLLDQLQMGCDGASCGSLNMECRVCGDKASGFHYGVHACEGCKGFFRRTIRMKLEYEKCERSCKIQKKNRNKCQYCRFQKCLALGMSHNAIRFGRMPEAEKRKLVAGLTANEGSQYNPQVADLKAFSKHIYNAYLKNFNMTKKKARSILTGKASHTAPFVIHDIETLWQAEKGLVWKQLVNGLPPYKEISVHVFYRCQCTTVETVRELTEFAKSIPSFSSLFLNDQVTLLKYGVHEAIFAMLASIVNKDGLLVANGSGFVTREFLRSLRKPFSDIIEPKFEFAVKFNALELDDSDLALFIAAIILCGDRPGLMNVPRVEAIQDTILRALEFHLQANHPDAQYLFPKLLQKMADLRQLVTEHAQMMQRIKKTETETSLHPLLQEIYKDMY
Summary of the method: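 Quantitative high-throughput agonist screen in a HEK293H beta-lactamase reporter line under UAS control. Compounds in DMSO, at 37 C. Fluorescence read after 2 h with FRET substrate at room temperature.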

[15] = target: Bile acid receptor (Homo sapiens) (UniProt Q96RI1); experiment: qHTS assay to identify small molecule agonists of the farnesoid-X-receptor (FXR) signaling pathway (AID 743220; active means well fitted activation curve with a large enough effect in the signal ratio in the repeat runs, not every such curve was filed as active; the % refers to the signal ratio)
Sequence of Bile acid receptor (Homo sapiens) (Q96RI1 whole entry, looked up): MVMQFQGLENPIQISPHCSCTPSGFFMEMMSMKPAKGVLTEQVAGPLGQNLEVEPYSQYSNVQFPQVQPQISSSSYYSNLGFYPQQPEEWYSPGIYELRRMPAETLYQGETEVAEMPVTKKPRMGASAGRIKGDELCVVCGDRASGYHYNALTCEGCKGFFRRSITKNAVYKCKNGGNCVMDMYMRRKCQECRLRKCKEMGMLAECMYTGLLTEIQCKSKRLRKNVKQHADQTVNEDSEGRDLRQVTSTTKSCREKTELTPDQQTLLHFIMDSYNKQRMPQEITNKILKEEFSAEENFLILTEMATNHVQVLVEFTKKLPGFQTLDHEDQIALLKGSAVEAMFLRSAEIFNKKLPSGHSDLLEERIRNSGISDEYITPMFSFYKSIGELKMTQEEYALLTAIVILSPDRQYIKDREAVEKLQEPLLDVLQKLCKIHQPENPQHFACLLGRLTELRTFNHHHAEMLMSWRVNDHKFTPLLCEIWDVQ
Summary of the method: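 Beta-lactamase reporter under UAS control in GeneBLAzer FXR HEK 293T cells (5000/well) measured with LiveBLAzer FRET substrate after 2 h at room temperature. Compound exposure lasted 16 h at 37C.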

[16] = qHTS assay to identify small molecule agonists of the farnesoid-X-receptor (FXR) signaling pathway - cell viability counter screen (AID 743218); further: nearly all actives have a fitted effect of over 45% in size; further: potency means the concentration at half of the fitted maximal effect
Summary of the method: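 Parallel cytotoxicity test: compound-treated (16 h, 37 C) HEK 293T FXR-bla reporter cells were lysed with CellTiter-Glo and luminescence recorded.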

[17] = target: Peroxisome proliferator-activated receptor delta (Homo sapiens) (UniProt Q03181); experiment: qHTS assay to identify small molecule antagonists of the peroxisome proliferator-activated receptor delta (PPARd) signaling pathway (AID 743215; active means well fitted inhibition curve with a large enough effect in the signal ratio in the repeat runs, not every such curve was filed as active; the % refers to the signal ratio;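 further: cells stimulated with agonist L165041 at 300 nM final during compound exposure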; further: potency means the concentration at half of the fitted maximal effect)
Summary of the method: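 HEK293H UAS-bla, PPARd; agonist L165041 300 nM final with cpd in DMSO; 37 C 17 h; FRET substrate, RT 2 h; fluorescence intensity.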

[18] = target: Bile acid receptor (Homo sapiens) (UniProt Q96RI1); experiment: qHTS assay to identify small molecule antagonists of the farnesoid-X-receptor (FXR) signaling pathway (AID 743217; active means well fitted inhibition curve with a large enough effect in the signal ratio in the repeat runs, not every such curve was filed as active; the % refers to the signal ratio)
Summary of the method: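 GeneBLAzer FXR-UAS-bla HEK 293T, CDCA-stimulated (50 uM final). Compound treatment 16 h, 37 °C. Detection: beta-lactamase cleavage of B/G FRET substrate, fluorescence.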

[19] = qHTS assay to identify small molecule that activate the aryl hydrocarbon receptor (AhR) signaling pathway - cell viability counter screen (AID 743086);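 further: HepG2 liver cells carrying the AhR DRE luciferase reporter; series mostly up to about 70 µM; nearly all actives have a fitted effect of over 45% in size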
Summary of the method: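 HepG2-AhR-luc (HG2L7.5c1) cells, 4000/well, treated 24 h at 37 C with compound; viability measured as CellTiter-Fluor fluorescence after 30 min in the same wells as the luciferase read.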

SMILES: N#[N+]c1ccc2c(S(=O)(=O)[O-])cccc2c1O
- Potency [1]: inactive
- Potency [2]: inactive
- Potency [3]: inactive
- Potency [4]: inactive
- Potency [5]: inactive
- Potency [6]: inactive
- Potency [7]: inactive
- Potency [8]: inactive
- Potency [9]: inactive
- Potency [10]: inactive
- Potency [11]: inactive
- Potency [12]: inactive

SMILES: Cc1c(C)c2c(c(C)c1OC(=O)CCC(=O)OCCO)CC[C@@](C)(CCC[C@H](C)CCC[C@H](C)CCCC(C)C)O2
- Potency [1]: inactive
- Potency [13]: 15 µM (active)
- Potency [3]: 33.5 µM (active)
- Potency [6]: inactive
- Potency [7]: inactive
- Potency [14]: inactive
- Potency [15]: inactive

SMILES: C[C@@]12CCC[C@H]1[C@@H]1CC[C@H]3C[C@@H](O)CC[C@]3(C)[C@H]1CC2
- Potency [3]: inactive
- Potency [4]: inactive
- Potency [5]: inactive
- Potency [6]: inactive
- Potency [14]: inactive
- Potency [9]: inactive
- Potency [16]: inactive
- Potency [15]: inactive
- Potency [10]: inactive

SMILES: Oc1ccc(Cl)c2cccnc12
- Potency [1]: 11.9 µM (active)
- Potency [4]: 23.7 µM (active)
- Potency [5]: inactive
- Potency [8]: 0.596 µM (active)
- Potency [17]: 1.06 µM (active)
- Potency [16]: inactive
- Potency [15]: inactive
- Potency [10]: inactive

SMILES: COc1ccc(OC(=O)N(CC(=O)O)Cc2ccc(OCCc3nc(-c4ccccc4)oc3C)cc2)cc1
- Potency [3]: inactive
- Potency [5]: inactive
- Potency [7]: inactive
- Potency [8]: inactive
- Potency [14]: 8.41 µM (active)
- Potency [9]: inactive
- Potency [17]: inactive
- Potency [18]: inactive
- Potency [16]: inactive
- Potency [10]: inactive
- Potency [12]: inactive

SMILES: CNC(=O)c1cnn(-c2nc(N)c3ncn([C@@H]4O[C@H](CO)[C@@H](O)[C@H]4O)c3n2)c1
- Potency [4]: inactive
- Potency [5]: inactive
- Potency [7]: inactive
- Potency [8]: inactive
- Potency [9]: inactive
- Potency [16]: inactive
- Potency [10]: inactive
- Potency [11]: inactive

SMILES: C[C@@H](O[C@H]1OCCN(Cc2n[nH]c(=O)[nH]2)[C@H]1c1ccc(F)cc1)c1cc(C(F)(F)F)cc(C(F)(F)F)c1
- Potency [1]: inactive
- Potency [6]: 29.8 µM (active)
- Potency [8]: 26.6 µM (active)
- Potency [14]: inactive
- Potency [9]: 26.6 µM (active)
- Potency [17]: 29.8 µM (active)
- Potency [15]: inactive
- Potency [10]: 29.8 µM (active)

SMILES: CS(=O)(=O)c1ccc(-c2cn3ccccc3n2)cc1
- Potency [3]: inactive
- Potency [4]: inactive
- Potency [8]: 29.8 µM (active)
- Potency [14]: inactive
- Potency [17]: inactive
- Potency [10]: inactive
- Potency [12]: inactive

SMILES: NNC(=O)CP(=O)(c1ccccc1)c1ccccc1
- Potency [19]: inactive
- Potency [3]: inactive
- Potency [4]: inactive
- Potency [5]: inactive
- Potency [6]: inactive
- Potency [7]: inactive
- Potency [8]: inactive
- Potency [14]: inactive
- Potency [9]: inactive
- Potency [17]: inactive
- Potency [16]: inactive
- Potency [10]: inactive

SMILES: OCCN1CCN(CCCN2c3ccccc3Sc3ccc(Cl)cc32)CC1
- Potency [5]: 29.8 µM (active)
- Potency [7]: inactive
- Potency [8]: 29.8 µM (active)
- Potency [14]: inactive
- Potency [16]: 26.6 µM (active)
- Potency [15]: inactive
- Potency [10]: 26.6 µM (active)
